Laboratory results: PubChem BioAssay AID361 (National Center for Advancing Translational Sciences (NCATS), 2006)
Among all 51,000 compounds or so, about 600 (1.2%) were called active. Inconclusive results (about 2%) are left out. The entries come from a sample that favours actives as a whole. A number with no mark means an inactive call. Rule as the data show it: active = potency below about 11 µM; inconclusive = mostly about 12 µM to 25 µM; inactive = weaker than that;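 the screen sought inhibitors and activators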.

test system: pyruvate kinase (Bacillus stearothermophilus); test: Pyruvate Kinase; conditions: purified pyruvate kinase, luminescence ATP production; ribose 5-phosphate activator present at AC10
Method: Pyruvate kinase (partially purified from Bacillus stearothermophilus) was assayed for its ability to generate ATP from ADP using phosphoenolpyruvate (PEP) as a substrate. ATP generation was detected in a coupled reaction by luciferase-mediated luminescence, an ATP-dependent process. Pyruvate kinase substrates, PEP and ADP, were present in the assay at Km and […]-fold below Km respectively. The enzyme was assayed at an intermediate level of activity to screen for inhibitors and activators. In addition, ribose 5 phosphate, a positive modulator of pyruvate kinase, was included in the assay at AC10 in order to identify possible potentiators.
NCGC Assay Protocol Summary:
Three uL of substrate mix (final concentration, 50 mM imidazole pH 7.2, 50 mM KCl, 7 mM MgCl2, 2 mM PEP, 0.1 mM ADP, 0.7 nM ribose 5 phosphate, 0.01% Tween 20, 0.05% BSA) was dispensed into 1536 well plates. 23 nL of compound were delivered by a pin tool and 1 uL of enzyme mix (final concentration, 10 nM pyruvate kinase, 50 mM imidazole pH 7.2, 0.05% BSA) was added. After centrifugation at 1000 rpm for less than a minute, plates were incubated at room temperature for 2 hours. Three uL of detection and kinase stop mix (PKLight, Cambrex) was added, the plates centrifuged, and luminescence read by a ViewLux (Perkin Elmer) at 5 second exposure/plate. Data were normalized to the controls for AC100 stimulation (5 uM ribose 5 phosphate) and to AC100 inhibition (110 uM luteolin).
Potency is read from the fitted curve at half-maximal effect.

SMILES	Potency
CCn1c(SCC(=O)Nc2nc3ccc(OC)cc3s2)nnc1-c1ccoc1C	> 57 µM
N#Cc1nc(-c2ccc(OCc3ccccc3)cc2)oc1NCCCN1CCOCC1	1.88 µM (active)
CCN1CCN(C(=O)c2ccccc2N(C)S(=O)(=O)c2ccc(C)cc2)CC1	> 57 µM
CN1CCN(S(=O)(=O)c2ccc(NC(=O)c3ccco3)cc2)CC1	> 57 µM
Cc1ncc(CC(=O)n2cc(C(=O)c3cc(Cl)ccc3O)cn2)s1	> 57 µM
Cc1ccc2nc(-c3ccc(SCC(=O)Nc4cc(C)on4)nc3)[nH]c2c1	2.74 µM (active)
COc1ccc(CCNC(=O)CN2CCC(n3nnc4cc(F)ccc43)CC2)cc1OC	> 57 µM
O=C(CN1CCN(C2CCCCC2)CC1)Nc1ccccc1N1CCCCC1	> 57 µM
Cc1cc(C)c2c(c1)cc(C)c1nnc(SCC(=O)Nc3cc(C)on3)n12	> 57 µM
CCn1c(CNC(=O)c2ccc(OC)c(OC)c2)nnc1SCC(=O)Nc1ccccc1	> 57 µM
COc1ccc(C(=O)N(Cc2ccc(N(C)C)cc2)C2CCS(=O)(=O)C2)cc1 (stereo unspecified)	> 57 µM
Cc1cccc(NC(=O)c2ccccc2NC(=O)C(C)(C)C)n1	> 57 µM
Cc1ccc2c(C(=O)CN3CCCC3)c(C)[nH]c2c1	> 11.4 µM
Cc1cc(Cl)c(S(=O)(=O)NCc2cccnc2)cc1OCC(N)=O	> 57 µM
C=CCN(CC=C)C(=O)CN1C(=O)c2ccccc2C1=O	> 57 µM
Cn1c(SCc2c(F)cccc2Cl)nnc1-c1cnccn1	> 57 µM
O=C(Nc1cnn(Cc2ccc(Cl)cc2)c1)C1CCCC1	> 57 µM
Cc1cc(C(=O)COC(=O)CCCN2C(=O)c3ccccc3C2=O)c(C)n1C	> 57 µM
CCN(CC)CCCN1C(=O)C(=O)/C(=C(/O)c2c(C)nc3ccccn23)C1c1ccc(C)o1 (stereo unspecified)	> 57 µM
COc1c(F)c(F)c(-c2csc(N)n2)c(F)c1F	> 57 µM
Cc1ccc2nc(NCCCNC(=O)c3cnccn3)c(C#N)cc2c1	> 57 µM

SMILES	Potency
c1coc(-c2nc3nc4ccccc4n3nc2-c2ccco2)c1	> 57 µM
COc1ccccc1C(=O)Oc1ccc(N2C(=O)CCC2=O)cc1	> 57 µM
Cc1cc(C)c2c(n1)nn1c(N3CCOCC3)cc(C)nc21	> 57 µM
COc1ccc2nc(N3CCCC(O)C3)c(C#N)cc2c1 (stereo unspecified)	41.4 µM
Cc1cc(N2CCCC2)n2nc(C)c(-c3ccccc3)c2n1	> 57 µM
O=C(Oc1ccccc1)c1ccc2nccnc2c1	> 57 µM
Cn1c(=O)n(CCc2ccccc2)c(=O)c2c1nc1n2CCCN1c1ccccc1	> 57 µM
Cc1ccc(C(=O)NCC2CCCO2)o1 (stereo unspecified)	> 57 µM
COc1ccc(CCN2C(=O)c3[nH]nc(-c4ccccc4O)c3C2c2ccc(C)cc2)cc1OC (stereo unspecified)	> 57 µM
CCOc1nc(-c2ccc(OC)cc2)ccc1-c1noc(-c2cc(OC)c(OC)c(OC)c2)n1	> 57 µM
Cn1c(-c2ccco2)nc2cc3ccccc3cc21	0.493 µM (active)
CCCCN(C)C(=O)C1CCN(Cc2ccccn2)CC1	> 57 µM
COC(=O)c1ccccc1NC(=O)c1ccccc1NS(C)(=O)=O	> 57 µM
CCCCCCn1c(CN2CCCCC2)nc2c1c(=O)n(C)c(=O)n2C	> 57 µM
O=c1oc2cc(O)ccc2cc1-c1ccc(F)cc1	> 57 µM
CC(C(=O)Nc1ccccc1-c1ccccc1)N1CCOCC1 (stereo unspecified)	> 57 µM
COc1cc(OC)cc(C(=O)Nc2ncc3c(n2)CC(C)(C)CC3=O)c1	> 57 µM
Cc1cc(C)c(C#N)c(SCc2ccccc2C(=O)O)n1	> 57 µM
O=C(C1CCCO1)N1CCC(c2nc3ccccc3[nH]2)CC1 (stereo unspecified)	> 57 µM
Cc1cccc(-c2noc(-c3ccc(F)cc3)n2)c1	10.4 µM (active)
O=S(=O)(/C=C/c1ccccc1)NCCc1ccccn1	> 57 µM

SMILES	Potency
O=C(c1ccccc1)N1CCN(C(=O)N2CCCCC2)CC1	> 57 µM
CCn1c(CSc2nncn2-c2ccc(OC)cc2)nc2cc(S(=O)(=O)N(C)C)ccc21	> 57 µM
c1ccc(-c2oc3ncnc(N4CCOCC4)c3c2-c2ccccc2)cc1	> 57 µM
CCCc1nnc(NC(=O)c2cc(OC)cc(OC)c2)s1	> 57 µM
Cc1ccccc1-n1c(SCC(=O)NCc2cccs2)nnc1-c1ccncc1	> 57 µM
Brc1cccc(-c2nnc3n2CCC3)c1	> 57 µM
CCC(CC)C(=O)Nc1cc(C(=O)OC)cc(C(=O)OC)c1	> 57 µM
O=C(O)CSCc1nc2ccccc2s1	> 57 µM
COc1ccc(-c2cn3ccsc3n2)cc1	4.01 µM (active)
O=C(CN1C(=O)C2C3C=CC(C3)C2C1=O)NCCc1ccccc1Cl (stereo unspecified)	> 57 µM
CSc1nc(O)c(Cc2ccccc2)c(=O)[nH]1	> 25.6 µM
COc1ccc2nc(NC(=O)c3ccc(Br)s3)sc2c1	> 11.4 µM
CCCC(=O)N1CCc2[nH]c3ccccc3c2C1	> 25.6 µM
Cc1cc(C(F)(F)F)c(C#N)c(SCC(=O)NC2CC2)n1	> 25.6 µM
CC(Oc1ccc(Cl)cc1)C(=O)Nc1ncccn1 (stereo unspecified)	> 57 µM
CCCOc1ccc(CN(CCO)CCO)cc1C(=O)OC	> 57 µM
O=C(OC1CCOC1=O)c1ccc(-c2nc3ccccc3s2)s1 (stereo unspecified)	4.84 µM (active)
N#Cc1ccc(OCCN2C(=O)NC3(CCSC3)C2=O)cc1 (stereo unspecified)	> 57 µM
CC(C)OC(=O)c1cc(NC(=O)C2C3CCC(O3)C2C(=O)O)cc(C(=O)OC(C)C)c1 (stereo unspecified)	6.13 µM (active)
